aSyn 5UTR inh = 5' untranslated region of α-synuclein, MLPCN primary screen; alpha-synuclein 5'UTR reporter, inhibitor activity; inhibition, % (tested at 7.5 µM); 300,000 tested, 0.82% active; in the data active means inhibition above about 60%; inconclusive means no clear call, values can overlap the other calls;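 further: H4 neuroglioblastoma cells stably carrying SNCA 5'UTR luciferase fusion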
EBV LMP1 NFkB = inhibitors of Epstein-Barr LMP1-induced NF-kappaB reporter; inhibition, % at 12.5 µM; 350,000 tested, 0.69% active; LMP1-induced NF-kappaB luciferase reporter cells, luminescence; AID 504558; in the data active means inhibition above about 41%; inconclusive means no clear call, values can overlap the other calls
TRPM1 prom inh = reduces MITF-dependent TRPM1 promoter luciferase signal | SK-MEL-5 TRPM1 promoter luciferase, 24 h | inhibition, % at 12.5 µM | 330,000 tested, 0.83% active;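 active means mean inhibition across replicates of 60% or more, whatever share of single replicates reaches that level; inconclusive means some that reach 60%, reason not given; inactive means mean inhibition across replicates below 60%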
Shn3 inh set2 = reduces Shn3 3'UTR luciferase signal in osteoblasts; Clone20 osteoblast Shn3 3'UTR firefly luciferase, 24 h; 360,000 tested, 0.52% active; inhibition, % at 12.5 µM; AID 588674;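 active means mean inhibition of at least 75% with every replicate also reaching 75%; inconclusive means mean inhibition at least 75% but some replicate below; inactive means mean inhibition below 75%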
PAX8 reporter = PAX8 transcriptional activity inhibition; inhibition, % at 12.6 µM; RMG-I TPO-luciferase reporter, SteadyGlo, 24 h; 360,000 tested, 1.2% active;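 active means mean replicate inhibition at least 60% with every replicate also reaching 60%; inconclusive means only one of the two criteria is met; inactive means mean below 60% and not all replicates reaching 60%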;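 further: luciferase light reporting Pax8 driven TPO promoter activity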
Each line names hits and unclear results; the compound was inactive in the other large screens. Most compounds without a hit are left out; they make up all but 2.1% or so of the library.

C[C@H](CO)N1C[C@H](C)[C@@H](CN(C)C(=O)NC2CCCCC2)Oc2cc(C#Cc3ccc(F)cc3)ccc2S1(=O)=O	PAX8 reporter 82.2 (no result: aSyn 5UTR inh, EBV LMP1 NFkB, TRPM1 prom inh, Shn3 inh set2)
CCC(=O)N1C[C@@H]2[C@H](c3ccccc31)[C@@H](CO)N2Cc1cc(F)ccc1F	none (no result: aSyn 5UTR inh, EBV LMP1 NFkB, TRPM1 prom inh, Shn3 inh set2)
Cc1cc(/C=N/Nc2nc(N)ncc2[N+](=O)[O-])c(C)n1-c1ccccc1F	aSyn 5UTR inh 72.7 (no result: EBV LMP1 NFkB, TRPM1 prom inh, Shn3 inh set2, PAX8 reporter)
COc1cccc(N=Nc2ccc3cccnc3c2O)c1	Shn3 inh set2 90
CCOc1ccc(C(=O)N2CCCC2)cc1	none (no result: PAX8 reporter)
N#CC(c1cccc(Cl)c1)c1ccc2c(C(F)(F)F)cc(C(F)(F)F)nc2n1 (configuration not stated)	aSyn 5UTR inh 97, TRPM1 prom inh 74, Shn3 inh set2 88 (no result: PAX8 reporter)
O=c1ccn([C@@H]2O[C@H](CO)[C@@H](O)[C@H]2O)c(=O)[nH]1	none
COc1ccc(S(=O)(=O)NCC(c2cccnc2)N2CCN(c3ccc(F)cc3)CC2)cc1C (configuration not stated)	EBV LMP1 NFkB 82.1 (no result: PAX8 reporter)
CC(C)C(Cl)=NOC(=O)Nc1ccc(F)cc1	Shn3 inh set2 99.0 (no result: aSyn 5UTR inh)
CCCCCn1c2c(c(=N)c3ccccc31)CCC2	PAX8 reporter 66.7
COc1ccc2ccccc2c1/C=N/NC(=S)Nc1cc(S(=O)(=O)N2CCOCC2)ccc1N1CCOCC1	none
Cc1ccc(C)c(N2CCN(S(=O)(=O)c3ccc4c(c3)CCN4C(=O)CCC(=O)O)CC2)c1	EBV LMP1 NFkB 85.5
Oc1c(C(c2cccs2)N2CCC3(CC2)OCCO3)sc2ncnn12 (configuration not stated)	Shn3 inh set2 88 (no result: TRPM1 prom inh, PAX8 reporter)
COc1ccc(OC)c(N=c2ssnc2Cl)c1	none
COc1ccc(C(=O)NC(C(=O)NCc2ccccc2OC)C(C)C)cc1 (configuration not stated)	none
COc1cccc(C#Cc2ccc([C@@H]3[C@@H](C#N)N(C(=O)C4CCC4)[C@H]3CO)cc2)c1	none (no result: aSyn 5UTR inh, EBV LMP1 NFkB, TRPM1 prom inh, Shn3 inh set2)
CC(=O)c1cccc(NS(=O)(=O)c2ccc(-c3cnc(C4CC4)o3)cc2)c1	Shn3 inh set2 85.2
Cc1cccc(C(=O)Oc2ccc(/C=N/NC(=O)c3ccc(O)cc3)cc2)c1	none
Oc1c(CN2CCCCC2)cc(Br)c2cccnc12	aSyn 5UTR inh 111.5, EBV LMP1 NFkB 71.8, TRPM1 prom inh 74.5 (no result: PAX8 reporter)
C[C@H](CO)N1C[C@H](C)[C@@H](CN(C)C(=O)Nc2ccc(C(F)(F)F)cc2)Oc2ccc(NS(=O)(=O)c3ccccc3)cc2CC1=O	none (no result: aSyn 5UTR inh, EBV LMP1 NFkB, TRPM1 prom inh, Shn3 inh set2)
CCN1CCN(Cc2ccc(NC(=O)c3ccc(C)c(NC(=O)c4cccc5[nH]ccc45)c3)cc2C(F)(F)F)CC1	EBV LMP1 NFkB 62
COc1ccccc1CNc1nc(NCc2ccccc2OC)c2sccc2n1	Shn3 inh set2 87 (no result: aSyn 5UTR inh, EBV LMP1 NFkB, TRPM1 prom inh)
COc1ccc(/C=C/C(=O)OCC(=O)Nc2ccc(OC)c(S(=O)(=O)N3CCCCC3)c2)cc1	none
O=C(NCCc1ccccc1)c1ccc2c(c1)OCO2	aSyn 5UTR inh 90.9, EBV LMP1 NFkB 49.3
Cc1cc(C)cc(Nc2nc3ccccc3c(=O)[nH]2)c1	none
O=C(NCc1cccnc1)C(=O)NCC1OCCCN1S(=O)(=O)c1ccc(Cl)cc1 (configuration not stated)	none
Cc1sc2ncn(CC(=O)N3CCC(C(N)=O)CC3)c(=O)c2c1S(=O)(=O)N1CCOCC1	EBV LMP1 NFkB 46
Oc1ccc(N=Nc2ccc3c(c2)OCCO3)c(O)c1	aSyn 5UTR inh 62
Cc1ccc(-c2ccc([C@H]3[C@@H](CO)N4CCCCN(S(=O)(=O)c5cccc(C)c5)C[C@H]34)cc2)cc1	PAX8 reporter 72.7 (no result: aSyn 5UTR inh, EBV LMP1 NFkB, TRPM1 prom inh, Shn3 inh set2)
Cc1cc(C)n(CC(=O)NCCC2=CCCCC2)n1	none
C[C@H]1CN([C@@H](C)CO)C(=O)Cc2cc(NC(=O)c3ccncc3)ccc2O[C@H]1CN(C)Cc1ccc(-c2ccccc2)cc1	PAX8 reporter 68.8 (no result: aSyn 5UTR inh, EBV LMP1 NFkB, TRPM1 prom inh, Shn3 inh set2)
CCCCn1c2c(c(=N)c3ccccc31)CCC2	none (no result: Shn3 inh set2)
Cc1ccc(C(=O)N2CCCCC2)cc1NC1=C(Cl)C(=O)N(Cc2ccccc2)C1=O	PAX8 reporter 72 (no result: aSyn 5UTR inh)
COc1ccc(/C=C/C(=O)Nc2ccc(OC)nc2)cc1	none
CCCn1nc(NC(=O)C2CCCO2)c2cc3cccc(C)c3nc21 (configuration not stated)	none
C/C(=N\NC(=O)COc1ccccc1-c1ccccc1)c1ccc(O)cc1O	Shn3 inh set2 92.1
O=[N+]([O-])c1nn(-c2ccc3c(c2)OCCO3)n(O)c1=NC1CCN(Cc2ccccc2)CC1	none
C[C@@H]1CCCCO[C@@H](CN(C)C(=O)c2ccccc2)[C@@H](C)CN([C@@H](C)CO)C(=O)c2cc(NC(=O)C3CCCCC3)ccc2O1	none (no result: aSyn 5UTR inh, EBV LMP1 NFkB, TRPM1 prom inh, Shn3 inh set2)
Cc1cccc(C)c1NC(=O)CN(C)C(=O)c1cc(S(=O)(=O)N(C)C)ccc1N1CCCC1	Shn3 inh set2 86.6
CCc1cc(=O)oc2cc(C)cc(OCC(C)=O)c12	none (no result: EBV LMP1 NFkB, TRPM1 prom inh)
O=C(CN1CCN(C(c2ccccc2)c2ccccc2)CC1)N1CCOCC1	none (no result: PAX8 reporter)
COc1ccc(NC(=O)C2CC(c3ccccc3O)=NO2)cc1OC (configuration not stated)	none
COC(=O)CCC(=O)NC(=S)Nc1sc(C)c(C)c1C(N)=O	aSyn 5UTR inh 89.5
S=C(c1ccc(Br)cc1)N1CCN(Cc2ccccc2)CC1	none (no result: PAX8 reporter)
CC(C)(C)c1cc(Cl)c(O)c(NC(=S)NC(=O)c2cccnc2)c1	aSyn 5UTR inh 80
CC(C)CC(=O)NC1(C(F)(F)F)NC(=O)N(c2ccccc2)C1=O (configuration not stated)	none
O=S(=O)(c1ccccc1)N1CC[C@H]2[C@H](CO)Nc3ccc(Br)cc3[C@H]21	none (no result: aSyn 5UTR inh, EBV LMP1 NFkB, TRPM1 prom inh, Shn3 inh set2)
COc1ccc(-c2nn(-c3ccccc3)cc2/C=N/N=C(N)N)cc1OC	TRPM1 prom inh 94.4 (no result: PAX8 reporter)
Cc1ccc(CNc2ccc(N3CCOCC3)c(Cl)c2)cc1	none
COC(=O)C1=C(C(=O)OC)[C@]2([C@H]3CCCCN[C@@H](Cc4ccccc4)C(=O)N3Cc3ccccc3)C=C[C@H]1O2	PAX8 reporter 74.1 (no result: aSyn 5UTR inh)
COCc1ccc(O)c2ncccc12	none (no result: PAX8 reporter)
C[C@H](CO)N1C[C@H](C)[C@@H](CN(C)C(=O)Nc2ccc(F)cc2)OCc2ccccc2-c2c(n(C)c3ccccc23)C1=O	PAX8 reporter 100 (no result: aSyn 5UTR inh, EBV LMP1 NFkB, TRPM1 prom inh, Shn3 inh set2)
CCNC(=S)N1CCN(CCNC2=CC(=O)CC(C)(C)C2)CC1	none
CCn1c(C)nc2cc(-c3nc4n(n3)Cc3ccccc3-4)ccc21	aSyn 5UTR inh 87, EBV LMP1 NFkB 86, TRPM1 prom inh 98, Shn3 inh set2 97 (no result: PAX8 reporter)
CCOc1ccc(C(C(=O)NC2CCCC2)N(CCOC)C(=O)CNC(=O)c2ccco2)cc1 (configuration not stated)	none
C=CC[C@H](CC(=O)NCCO)C(=O)NCCOC(=O)[C@@H](CC=C)CC(=O)OC(C)(C)C	none (no result: aSyn 5UTR inh)
CO[C@@H]1CN(C)C(=O)c2ccc(NC(=O)NC(C)C)cc2OC[C@@H](C)N(S(C)(=O)=O)C[C@H]1C	none (no result: aSyn 5UTR inh, EBV LMP1 NFkB, TRPM1 prom inh, Shn3 inh set2)
